Only some compounds are listed: those with a hit (about 1.3% of all), similar ones and a draw of the others.
SARS PLP yeast = inhibitors of SARS-CoV papain-like protease in yeast. S. cerevisiae expressing SARS-CoV PLpro, growth rescue. Potency, µM (titrated, usually from 32.9 µM), inactives show at the top dose activity, positive = growth rescue, most hits filed as activators. hit rate 0.19% among 330,000; calls by dose curve; note: 0% is about no effect; nearly all actives have a fitted effect of over 55% in size
VACV mCherry inh = vaccinia inhibition (mCherry reporter). Vaccinia virus mCherry reporter infection, fluorescence. Potency, µM (highest dose often 36.5 µM), for the others: top-dose activity change, negative = inhibition, hits mostly inhibitors. hit rate 0.63% among 310,000. AID 720579; calls by dose curve; tested in A549 cells; note: % is set by controls: 0 for no effect and ±100 for the full control effect; nearly all actives have a fitted effect of over 35% in size
AMA1 RON2 block = AMA1-RON2 (P. falciparum) interaction inhibition; AlphaScreen AMA1-biotinylated RON2 peptide binding; Potency, µM (doses to about 58.2 µM), for inactives: at the top dose activity change, negative = inhibition, hits mostly inhibitors; hit rate 0.2% among 360,000; AID 720542;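 note: 0% = vehicle wells and -100% = peptide control; nearly all actives have a fitted effect of over 45% in size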
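AMA1 (3D7) with his tag at 25 nM final met compounds first, then biotinylated RON2 peptide at 25 nM; detection used donor plus acceptor beads, 10 µg/mL apiece, read by AlphaScreen after 30 min at room temperature.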
AmpC inh detg = inhibitors of E. coli AmpC beta-lactamase with detergent | Potency, µM (doses to about 114 µM), for inactives: at the top dose activity change, negative = inhibition, usual class: inhibitors | AmpC hydrolysis of nitrocefin, absorbance 480 nm, 0.01% Triton | hit rate 0.041% among 370,000;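 note: 0% = no-compound wells and -100% = no-enzyme wells; nearly all actives have a fitted effect of over 25% in size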
Target sequence (P00811 whole entry, looked up): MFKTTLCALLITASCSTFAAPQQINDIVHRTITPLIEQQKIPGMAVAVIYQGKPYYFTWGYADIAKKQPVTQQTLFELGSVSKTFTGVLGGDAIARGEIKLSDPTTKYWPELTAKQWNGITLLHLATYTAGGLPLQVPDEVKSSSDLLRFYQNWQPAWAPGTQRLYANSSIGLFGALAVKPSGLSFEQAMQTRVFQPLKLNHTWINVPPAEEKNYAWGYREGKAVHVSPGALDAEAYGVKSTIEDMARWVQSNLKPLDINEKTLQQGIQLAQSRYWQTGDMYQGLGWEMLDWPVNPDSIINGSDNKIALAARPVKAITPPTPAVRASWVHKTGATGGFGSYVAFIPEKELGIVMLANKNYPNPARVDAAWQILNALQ
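20 mM phosphate pH 7.0 + 0.01% (detergent screen) or 0.0001% Triton X-100; 5.3 nM AmpC reagent; cpd preinc 15 min RT; nitrocefin (800 uM stock) to start; A480 q20 s × 4 min; Activity was normalised to no-enzyme and no-compound control wells.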
AmpC inh no detg = AmpC beta-lactamase inhibition without detergent; AmpC nitrocefin hydrolysis, absorbance 480 nm, 0.0001% Triton; AID 485341; hit rate 0.52% among 330,000; Potency, µM (top dose mostly 57.1 µM), without a hit: at the top dose activity change, negative = inhibition, usual class: inhibitors;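 note: plate controls were no compound for no effect and no enzyme for full effect; nearly all actives have a fitted effect of over 20% in size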
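AmpC (5.3 nM in the dispensed reagent) in 20 mM phosphate pH 7.0 with 0.01% (detergent screen) or 0.0001% Triton X-100 was preincubated with compounds for 15 min at room temperature. Nitrocefin was then added from an 800 uM solution, and hydrolysis was followed at 480 nm.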
VACV Venus inh = inhibitors of vaccinia virus (Venus reporter); hit rate 0.46% among 330,000; Vaccinia virus Venus reporter expression, fluorescence; Potency, µM (titrated, usually from 36.5 µM), without a hit: top-dose activity change, negative = inhibition, actives largely listed as inhibitors; calls by dose curve; tested in A549 cells; note: % is set by controls: 0 for no effect and ±100 for the full control effect; nearly all actives have a fitted effect of over 30% in size
* marks the source's active call; other numbers are inactive results; i = inactive; ? = inconclusive; · = not tested or not shown; ! = not confirmed by another sample; [ ] = dose if it differs, or a comment. Unless noted, calls come from the whole dose curve; as a rule, active = well fitted curve in the direction sought with a large enough effect; inconclusive = small, poorly fitted or top-dose-only effect, or another doubt; inactive = no such curve, though single readings can be large; an effect the other way counts as inactive or inconclusive. Potency is the fitted concentration of half-maximal effect.

SMILES	SARS PLP yeast	VACV mCherry inh	AMA1 RON2 block	AmpC inh detg	AmpC inh no detg	VACV Venus inh
COc1ccc(NC(=O)c2oc3ccccc3c2NC(=O)C2CC2)c(OC)c1	1%	-5%[7.34 µM]	4.5µM*	5%	0%	9%[7.34 µM]
COc1cc(C)c(CN2CCOc3ccc(C(O)c4cccnc4)cc3C2)cc1C (stereo not given)	·	-9%	·	·	·	-4%
Cc1sc2ccccc2[n+]1CCc1ccccc1	·	-15%	·	·	·	-7%
CC(=O)c1ccc2c(c1)C1C(Cl)C(Sc3ccccc3[N+](=O)[O-])CC1C(C(=O)O)N2 (stereo not given)	-5%	6%	-27%	?	-46%	-3%
CC1CCN(c2nc(Cl)nc(Nc3ccc([N+](=O)[O-])cc3)n2)CC1	-104%	i	0%	?	10µM*	0%
Cc1ncc2c(c1CNC(=O)c1ccc3c(c1)OCO3)CCN(C(=O)c1scc3c1CCCC3)C2	·	-10%	·	·	·	9%
C(=C\c1ccnc2ccccc12)/c1ccc(-[n+]2cc[n+](-c3ccc(/C=C/c4ccnc5ccccc45)cc3)cc2)cc1	·	-14%	·	·	·	-3%
CC(C)Cc1nc2cc(NS(=O)(=O)N(C)C)cc(C(=O)N3CCOc4ccccc4C3)c2n1C	·	-15%	·	·	·	-8%
CCCc1cc(C(=O)Nc2cccc(Cl)c2C)no1	-7%	34%	11%	?	-20%	-7%
O=[N+]([O-])c1cccc(-c2ccc(/C=N/NC(=S)NCc3ccco3)o2)c1	3%	-14%[7.34 µM]	76%	-4%	8.9µM*	-9%[7.34 µM]
CC(C)C(=O)Nc1ccc(NC(=O)c2ccc([N+](=O)[O-])cc2Cl)cc1	6%	-17%	10%	?	-7%	-25%
COCC(=O)Nc1cc(C(=O)NC2Cc3ccccc3C2)cc2nc(-c3cccnc3)n(C)c12	·	-13%	·	·	·	7%
Cc1cccc(Oc2ncnc3onc(C)c23)c1	4%	·	0%	0%	0.79µM*	-8%
CC(C)N(C(=O)[C@H]1C[C@H](CC(=O)NCCC2=CCCCC2)C(=O)N2CCc3c([nH]c4cc(-c5ccco5)ccc34)[C@]12C)C(C)C	-12%	10µM*	?	·	28%	11µM*
COc1ccc(C(=O)C=Cc2ccc(OCc3ccccc3)c(OC)c2)cc1OC	·	?	-6%	·	·	11µM*
Cc1nnc(SCC(=O)Nc2nc(-c3ccc(F)cc3)cs2)[nH]c1=O	-2%	13µM*	-8%	6%	-28%	?
O=C(Nc1ccccc1C(=O)NCCc1ccccc1)c1cnccn1	2%	-9%	5%	-3%	0%	3%
COc1cc(C(=O)NC(c2ccccc2Cl)c2cc(Cl)c3cccnc3c2O)cc(OC)c1OC (stereo not given)	·	11µM*	·	11%	·	-21%
CN(Cc1ccccc1)C(=O)CCS(=O)(=O)c1ccc2c(c1)n(C)c(=O)c(=O)n2C	8%	0%	-7%	?	0.5µM*	2%
CN(CCO)C(=O)c1cn(C2CCN(Cc3ccc(C(F)(F)F)cc3)CC2)nn1	·	-10%	·	·	·	-12%
Nc1c(S(=O)(=O)c2ccccc2)c2nc3ccccc3nc2n1/N=C/c1cccc(O)c1	-2%	·	-5%	?	-29%	11µM*
COC(=O)[C@]1(Cc2ccccc2)N[C@H](CN(C)C(=O)Nc2ccc(C(F)(F)F)cc2)[C@@H]2C(=O)N(Cc3ccccc3)C(=O)[C@@H]21	-2%	?	0%	·	15%	10µM*
COc1ccc(NS(=O)(=O)c2ccc3nc(COc4cccc5ccccc45)[nH]c3c2)cc1	-11%	-26%	21%	-4%	4µM*	?
O=C1CCCC(=NNC(=O)c2cc3ccccc3cc2O)C1	28%	-19%	47%	·	32µM*	-7%
CN(C)c1ccc(CCc2ccc(N)cc2)cc1	·	?	?	·	·	17%
CCn1c(-c2ccccc2F)nc2cc(C(=O)NCc3ccc(C)o3)cc(NC(C)=O)c21	·	i	·	·	·	-15%
O=C(Nc1ccc(F)cc1)c1cc(S(=O)(=O)N2CCCCC2)cs1	-2%	·	-5%	4%	22µM*	·

Bioassay records: PubChem, National Center for Advancing Translational Sciences (NCATS)
